Bioassay records: PubChem BioAssay, National Center for Advancing Translational Sciences (NCATS)
DRD3 agonist: agonists of human D3 dopamine receptor. P35462. D3R DiscoveRx beta-arrestin cells, luminescence, 90 min. max activation, %. 410,000 compounds, 0.58% hits; in the data active means max activation above about 30%
Target sequence (P35462 whole entry, looked up): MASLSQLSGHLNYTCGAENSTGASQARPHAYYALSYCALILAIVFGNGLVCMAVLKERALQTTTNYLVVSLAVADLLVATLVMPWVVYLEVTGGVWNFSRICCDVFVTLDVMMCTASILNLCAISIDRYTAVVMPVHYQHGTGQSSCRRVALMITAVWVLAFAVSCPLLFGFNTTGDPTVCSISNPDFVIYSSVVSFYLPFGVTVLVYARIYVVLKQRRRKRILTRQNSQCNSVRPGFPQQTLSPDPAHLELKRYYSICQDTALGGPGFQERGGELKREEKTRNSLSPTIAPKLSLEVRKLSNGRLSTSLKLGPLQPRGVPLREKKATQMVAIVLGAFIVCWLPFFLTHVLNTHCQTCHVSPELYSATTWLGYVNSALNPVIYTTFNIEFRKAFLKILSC
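Agonist mode: compounds and dopamine controls were applied to plated cells for 90 min at 37 degrees C after an overnight attachment at 1500 cells/well. Luminescent read-out followed 30 - 60 minutes at room temperature with DiscoveRx detection reagent.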
DRD3 antagonist: blocks the human D3 dopamine receptor. P35462. D3R cells, DiscoveRx beta-arrestin luminescence, antagonist mode; stronger effect = lower value. max response, negative = inhibition, %. 360,000 compounds, 2.5% hits. AID 652054; in the data active means max response below about -50%; inconclusive means no clear call, values can overlap the other calls
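Cells expressing the human receptor were seeded at 1500 cells/well, incubated overnight at 37 degrees C in 5% CO2, then exposed to library compounds with dopamine controls for 90 minutes at 37 degrees C before luminescent detection.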
Integrin act MD: activators of alpha7 integrin expression for muscular dystrophy | alpha7betagal myoblasts, beta-gal FDG fluorescence, 48 h | Potency, µM (titrated, usually from 38.3 µM), hits mostly activators | 350,000 compounds, 0.064% hits | AID 624291; active means well fitted activation curve with a large enough effect; inconclusive means small, poorly fitted or top-dose-only effect; inactive means no such curve, though single readings can be large or run the other way; further: nearly all actives have a fitted effect of over 60% in size
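Alpha7betagal+/- myoblasts (passage 13) were plated 16-24 hr, then exposed to compounds (1:260 dilution of DMSO stock) for 48 hours at 37C. After MPER lysis, β-galactosidase reporter activity was read as FDG fluorescence (ex 480/em 540) after 30 minutes.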
Hits are given with their value; . = inactive; ? = inconclusive; / = no result given; [ ] = another dose, or the depositor's remark. The list is not random: actives were taken first. Their share in the collection is about 2.9%.

SMILES	DRD3 agonist	DRD3 antagonist	Integrin act MD
O=C(NNC(=S)Nc1ccccc1)NNC(=S)Nc1ccccc1	.	-70	.
COc1cccc(-c2cc(C(=O)NCc3ccccc3)no2)c1	.	/	/
Cc1c2cc(O)c(=O)cc-2oc2cc(O)c(O)cc12	.	.	.
Cc1cc(=O)[nH]c(SCC(=O)N(CCC#N)c2ccccc2)c1C#N	.	.	.
Oc1ccc(CN2CCc3ccccc3C2)c2cccnc12	.	-113.8	.
CC(C)(C)Cc1c(-c2ccc(Br)cc2)nc2ccc(Cl)cn12	.	.	.
CCOC(=O)C1CCCN(Cc2ccccc2C)C1 (centres undefined)	.	-64	.[7.66 µM]
NC(=O)C1CCN(C(=O)CN2CCCc3ccccc32)CC1	.	.	.
O=C(NCCc1c[nH]c2ccccc12)C(=O)NCC1OCCCN1S(=O)(=O)c1cc(F)ccc1F (centres undefined)	.	.	.
Cc1ccc(C)c(NC(=S)NNc2ccc(F)cc2F)c1	.	.	.
Oc1ccc(CN2CCCCC2)c2cccnc12	.	?	.
CCn1c(CN2CCC(C)CC2)nc2cc(NC(=O)c3cccc([N+](=O)[O-])c3)ccc21	.	/	/
CS(=O)(=O)c1nc(-c2ccccc2)cc(-c2ccccc2)c1C#N	.	-65.9	.
C/C(=N\NC(=O)C(c1ccccc1)c1ccccc1)c1ccccn1	.	-75.7	.
COc1cc2c(cc1OC)-c1nncn1C(C)(C)C2	.	.	.
C=CCn1cccc(C(=O)Nc2ccc(OC)cc2)c1=O	.	.	.
CC(C)CNC(=O)COC(=O)c1c2c(nc3ccccc13)/C(=C/c1cccs1)CC2	.	.	.
COc1cc(OC)c(OC)cc1CN1CCN(Cc2ccc(SC)cc2)CC1	.	.	.
CN(CCc1cnn(C)c1)Cc1nc(Cc2ccccc2)no1	.	.	.
CSc1cccc(CN2CCN(CCC(C)C)C(CCO)C2)c1 (centres undefined)	.	-51	.
CC(c1ccco1)N(C(=O)C12CC3CC(CC(C)(C3)C1)C2)c1ccccn1 (centres undefined)	.	-58	.
O=C(NCCSCc1ccco1)c1ccc(CN2CCOCC2)cc1	.	.	.
CCCCN(C)Cc1c(C)[nH]c2ccccc2c1=O	.	.	.
O=C1CC(c2ccc(F)cc2)Sc2ccccc2N1 (centres undefined)	.	.	.
Cc1ccc(S(=O)(=O)N2CCCC(NC(=O)N3CCN(c4ccccc4)CC3)C2)cc1 (centres undefined)	.	.	.
SMILES	DRD3 agonist	DRD3 antagonist	Integrin act MD
CCn1c(C(O)c2ccc3c(c2)OCO3)nc2ccccc21 (centres undefined)	.	.	.
COc1ccc(C(=O)N2CCCC(N3CCN(c4ccccc4F)CC3)C2)c(OC)n1 (centres undefined)	38.4	.	.
O=C(c1ccccc1)c1cccs1	.	.	.
O=C(CNC(=O)c1ccccc1O)N/N=C/c1ccccn1	.	?	.
O=[N+]([O-])c1ccc(CN2CC(N3CCCC3)CS2(=O)=O)cc1 (centres undefined)	.	.	.
COc1cccc(=O)c2c(C)n(-c3cc(C)cc(C)c3)c(C)c12	.	-65.4	.
CCOc1ccc(S(=O)(=O)Nc2cc(Cl)ccc2O)cc1	.	.	.
CC(=O)c1ccc(NC(=O)COC(=O)c2ccccc2Nc2ccccc2)cc1	.	-51	.
C=CCn1c(=O)c2c3c(sc2n2c(Nc4ccccc4)nnc12)CCCC3	.	.	.
Cc1cc(S(=O)(=O)c2ccc([N+](=O)[O-])cn2)ccc1Br	.	-72.9	.
COc1ccc(C(=O)N/C(=C\c2cn(C)c3ccccc23)C(=O)NCCCn2ccnc2)cc1OC	.	.	.
CCOc1ccc(NC(=O)CNC(=O)c2cn(-c3ccccc3OC)c(=O)c3ccccc23)cc1	.	.	.
COc1ccc(C(CNC(=O)CNC(=O)c2ccccc2Cl)N2CCCC2)cc1 (centres undefined)	.	.	.
Cc1cc(C)n(CCC(=O)N/N=C/c2ccc(Br)c([N+](=O)[O-])c2)n1	.	.	.
CCOC(=O)C(=Cc1ccc(-n2cncn2)cc1)C(=O)OCC	.	-64	.
C/C(=C\c1ccco1)CN1CCN(Cc2ccc(C)o2)C(CCO)C1 (centres undefined)	.	-70	.
CC1CCCN(C(=O)c2ccc(CNc3c(N4CCCCC4)c(=O)c3=O)cc2)C1 (centres undefined)	.	.	.
CN(C)S(=O)(=O)Oc1ccc(Cl)cc1C(=O)Nc1ccc(F)cc1F	.	.	.
COC(=O)c1ccc(NC(=O)C(=O)NCCc2csc(-c3ccc(F)cc3)n2)cc1	.	/	/
O=C(CSc1n[nH]c(-c2cccs2)n1)N1CCCc2ccccc21	.	.	.
COc1ccc(C(C)NC(=O)C2CCN(CCOc3ccc(Cl)cc3Cl)CC2)cc1OC (centres undefined)	.	-92	/
N#Cc1c(Nc2ccccc2)[n+]([O-])c2ccc(Cl)cc2[n+]1[O-]	.	-54.6	.
COC(=O)Nc1ccc(SCC(=O)c2cccc([N+](=O)[O-])c2)cc1	.	-60.3	.
CCN(Cc1ccccc1)Cc1c(F)cccc1F	.	.	.
COc1ccccc1CO/N=C/NC(=O)c1c(OC)ccnc1Oc1ccc(F)cc1	.	.	.
SMILES	DRD3 agonist	DRD3 antagonist	Integrin act MD
CC(C)n1c(CN(C)Cc2ccccc2)nc2c1c(=O)n(C)c(=O)n2C	50	.	.
CC(C)(C)n1nc2c(c1NC(=O)C1CC(=O)N(c3ccc(Cl)cc3)C1)CS(=O)(=O)C2 (centres undefined)	.	.	.
CC(CN1CCN(Cc2ccccc2)CC1)c1ccccc1 (centres undefined)	.	.	.
CCO[C@@H]1OC(C(=O)N2CCN(Cc3ccc4c(c3)OCO4)CC2)=C[C@H](c2ccc(Br)cc2)[C@H]1CCCO	.	-98	.
Cc1cc(=O)[nH]c2nnc(SCc3cccc(F)c3)n12	.	/	/
CC(C)CCN1CCN(Cc2ccoc2)CC1CCO (centres undefined)	.	.	?
CC1CCN(S(=O)(=O)c2ccc(Oc3ccc([N+](=O)[O-])cc3)cc2)CC1	.	-81	.
COc1ccccc1N1CCN(C(=O)c2cn(CC(C)C)c(=O)c3c2c2ccccc2n3C)CC1	.	/	/
CCN(Cc1ccccc1)Cc1cc(OC)cc(OC)c1	.	-55.8	.
O=C(Nc1nnc(SCc2ccc(F)cc2)s1)c1ccc2ncsc2c1	.	.	?
COc1ccccc1CNc1nc(-c2ccccc2CO)c2sccc2n1	.	.	/
O=C(O)CCC1=C2c3ccccc3CCN2C(=O)CC1	.	.	.
C=CCn1c(SCC(=O)c2ccc(Br)cc2)nnc1C(CC(C)C)NC(=O)c1cccs1 (centres undefined)	.	.	.[7.66 µM]
COc1cc(N=Nc2ccc(Br)cc2)cc(C=O)c1O	.	-75	.
CN(C)CCCN(C(=O)CCS(=O)(=O)c1ccccc1)c1nc2cc3c(cc2s1)OCO3	.	?	.
